# Screening results from PubChem BioAssay.
# aSyn yeast inh = inhibitors of alpha-synuclein toxicity in yeast. Yeast expressing alpha-synuclein, growth rescue, BacTiter-Glo, 24 h. Potency, µM (titrated, usually from 46.1 µM), for the others: top-dose growth rescue (activation), actives largely listed as activators. 370,000 tested, 0.14% active; also: % of control where 0% means no effect; nearly all actives have a fitted effect of over 65% in size
#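 Readout is rescue of growth in alpha-synuclein-expressing yeast, so inhibitors of toxicity appear as activators. Growth after 24 hr at 30 deg C in galactose medium is quantified by luminescence.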
# Abeta rescue = restores growth of yeast expressing A-beta42 peptide; yeast expressing A-beta42, growth rescue, OD600, 48 h; response scale: 0% DMSO, 100% iron-clioquinol control; Potency, µM (doses to about 46.1 µM), hits mostly activators; 410,000 tested, 0.063% active; AID 1347071; also: nearly all actives have a fitted effect of over 55% in size
#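 Yeast growth medium received pinned compounds, then yeast cells expressing toxic A-beta were added; plates incubated at 30 C for 48 hr. Growth read as absorbance at 600 nm, normalized to DMSO and equimolar FeCl3 plus clioquinol controls.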
# TDP-43 yeast inh = TDP-43 toxicity inhibition in yeast; Potency, µM (titrated, usually from 46.1 µM), for inactives: at the highest dose growth rescue (activation), hits mostly activators; TDP-43 expressing yeast growth rescue, BacTiter-Glo, 24 h; 410,000 tested, 1.8% active; also: % of control where 0% means no effect; nearly all actives have a fitted effect of over 50% in size
#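 Yeast expressing TDP-43 (pregrown in raffinose, seeded at OD600=0.02 in galactose medium) exposed to compounds 24 hr at 30 deg C. Growth read by BacTiter-Glo luminescence; rescue of toxicity appears as increased signal.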
# FUS yeast rescue = suppressors of FUS proteinopathy in yeast | 390,000 tested, 0.24% active | S. cerevisiae FUS-expressing, growth rescue, OD600, 24 h | Potency, µM (doses to about 76.6 µM), hits mostly activators | AID 1347120;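 also: plate controls were DMSO vehicle for no effect and reference control for full effect; nearly all actives have a fitted effect of over 55% in size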
#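 FUS-expressing yeast, raffinose-pregrown, induced in 2% galactose minimal medium at OD 0.005; compounds in a dilution series, 24hr at 30C. Growth restoration read as absorbance at 600 nm. CP55940 positive control, DMSO negative.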
# Starred values were filed as active, the others as inactive; i = inactive; ? = inconclusive; · = not tested or not shown; [ ] = dose if it differs, or a comment. Sampled rows, rich in hits. Any-hit rate of the full collection: about 2.1%. Calls follow the shape of the dose curve; as a rule, active = well fitted curve in the direction sought with a large enough effect; inconclusive = small, poorly fitted or top-dose-only effect, or another doubt; inactive = no such curve, though single readings can be large; an effect the other way counts as inactive or inconclusive. Potency is read from the fitted curve at half-maximal effect.
SMILES,aSyn yeast inh,Abeta rescue,TDP-43 yeast inh,FUS yeast rescue
CC(C)(C)OC(=O)N[C@@H](Cc1ccccc1)c1nnc(S(=O)(=O)Cc2cccc(F)c2)o1,-7.8%,i,5.01µM*,i
COC(=O)c1cc(C(=O)c2cccc(Cl)c2Cl)cn1C,12.7%,i,17.8µM*,i
Cc1nc(-c2ccc(F)cc2)sc1CCNC(=O)Cc1ccc(F)cc1,·,i,?,i
CSc1ccc(CCNC(=O)c2ccc3c(c2)c(C)c(C)n3Cc2ccc(F)cc2)cc1,·,i,-6.4%,i
COc1cccc2c1C(=O)c1c(O)c3c(c(O)c1C2=O)C[C@](O)(C(C)=O)C[C@H]3O[C@@H]1C[C@@H](N)[C@@H](O)[C@@H](C)O1,11.2µM*,i,-12.7%,i
CCOC(=O)c1c(C)n(C)c2ccc(OCC(O)CN3CCCCCC3)cc12 (stereo unspecified),1.7%,i,-12.9%,i
S=C(NCc1ccccc1)Nc1cccc(Cl)c1,-10.9%,i,28.2µM*,·
O=C(Nc1cccn(Cc2c(Cl)cccc2Cl)c1=O)c1c(Cl)cccc1Cl,-7.1%,i,10µM*,i
CCOc1ccc(C2=CC(c3cc(Br)ccc3F)n3ncnc3N2)cc1Cl (stereo unspecified),·,i,35.5µM*,i
O=C(O)C1C2C=CC(CC2)C1C(=O)O (stereo unspecified),9.1%,?,20µM*,?
CC(C)(C)NC(=O)c1ccc2c(c1)N(CC(=O)N1CCN(c3ccccc3F)CC1)C(=O)C(C)(C)O2,-0.3%,i,16.9%,i
Cc1cc(/C=C(\C#N)c2nc3ccccc3[nH]2)c(C)n1C,2.9%,i,-0.9%,·
C=CC[C@@H](CC(=O)N[C@@H](CO)Cc1ccccc1)C(=O)N[C@H](C)COC(=O)[C@@H](CC=C)Cc1ccc(F)cc1,0.1%,i,14.5%,i
Cc1cccc(N=Nc2c(C)nn(-c3ccccc3)c2N)c1C,-20.3%,i,20µM*,·
COc1cccc(-n2c(-c3ccccc3F)nc3c(cnn3-c3ccc(C)cc3)c2=O)c1,·,i,-8.3%,15.8µM*
O=C(COc1ccccc1)N(Cc1cccnc1)c1nc2c(F)cccc2s1,·,i,17.8µM*,i
CCC(Sc1nc(C)cc(C)n1)C(=O)O (stereo unspecified),3.3%,i,-13.4%,i
CC(C)C[C@H](NC(=O)OC(C)(C)C)c1nnc(SCc2ccccc2)o1,0.3%,i,5.2%,i
O=C(Cn1ncc2c1-c1ccccc1OC2)Nc1nc2ccccc2s1,-8.3%,i,14.1µM*,i
CCc1ccc2occ(CC(=O)Nc3ccc(OC)c(Cl)c3)c2c1,?,i,15.8µM*,i
NC(=O)CNC(=O)C1CCCc2c1[nH]c1ccc(Cl)cc21 (stereo unspecified),-0.4%,i,-3.6%,i
CNc1ncnc(Sc2ccc(Cl)cc2)c1[N+](=O)[O-],-3.6%,i,-6.0%,i
Cc1cccc(NC(=S)N/N=C(\c2ccccc2)C(C)C)c1,-7.1%,i,?,i
COc1ccc(-n2c(=O)c3c(C)c(C)sc3n(Cc3cccc(F)c3)c2=O)c(OC)c1,?,i,-1.7%,i
O=C(O)c1ccc(/C=N/N2CCN(Cc3ccc(Cl)cc3)CC2)cc1,8.8%,i,-7.4%[9.22 µM],?
SMILES,aSyn yeast inh,Abeta rescue,TDP-43 yeast inh,FUS yeast rescue
CSc1ccc(C2C(C#N)=C(N)Oc3c2ccc(=O)c2c(C)oc(C)c32)cc1 (stereo unspecified),?,i,-31.1%,22.4µM*
O=C(CSc1ncn[nH]1)N1CCN(c2nnc(-c3ccccc3)c3ccccc23)CC1,·,i,7.1%,i
O=C1CCCCC1C(Nc1ccc(Cl)cc1)c1ccccc1 (stereo unspecified),-1.6%,i,?,i
NC(=O)c1cccc(-c2ccnc3c2CC(C(=O)Nc2cccc(C(F)(F)F)c2)O3)c1 (stereo unspecified),-3.0%,i,5.3%,i
COc1ccc(-c2ccc(C(=O)NCC3CC3)c3occc23)c(C)c1,-8.2%,i,22.4µM*,i
CC(=O)NCCNc1nc2cc(-c3ccccc3CO)sc2c(=O)n1C,?,i,35.5µM*,i
N/C(=N\OC(=O)c1cc([N+](=O)[O-])ccc1Cl)c1cccnc1,-2.8%,i,12.6µM*,i
COc1cccc(-c2cnc3c(NC=O)cc(-c4ccc(N(C)C)cc4)cn23)c1,-9.2%,i,20µM*,?
Fc1ccccc1NC(=S)NCc1ccc(Cl)cc1,0.8%,?,11.2µM*,i
